Compounds with a hit are over-represented: about 12% of the library has one in this group of screens.
PLK1 PBD inh: blocks phosphopeptide binding to human PLK1 polo-box domain; Plk1 PBD binding of FITC phosphopeptide, fluorescence polarization; Potency, µM, for the others: max response, negative = inhibition, actives largely listed as inhibitors; 360,000 compounds, 2.8% hits; P53350; note: series mostly up to about 57 µM; % is set by controls: 0 for no effect and ±100 for the full control effect; nearly all actives have a fitted effect of over 65% in size
Target sequence (P53350 whole entry, looked up, the tested form may be a part): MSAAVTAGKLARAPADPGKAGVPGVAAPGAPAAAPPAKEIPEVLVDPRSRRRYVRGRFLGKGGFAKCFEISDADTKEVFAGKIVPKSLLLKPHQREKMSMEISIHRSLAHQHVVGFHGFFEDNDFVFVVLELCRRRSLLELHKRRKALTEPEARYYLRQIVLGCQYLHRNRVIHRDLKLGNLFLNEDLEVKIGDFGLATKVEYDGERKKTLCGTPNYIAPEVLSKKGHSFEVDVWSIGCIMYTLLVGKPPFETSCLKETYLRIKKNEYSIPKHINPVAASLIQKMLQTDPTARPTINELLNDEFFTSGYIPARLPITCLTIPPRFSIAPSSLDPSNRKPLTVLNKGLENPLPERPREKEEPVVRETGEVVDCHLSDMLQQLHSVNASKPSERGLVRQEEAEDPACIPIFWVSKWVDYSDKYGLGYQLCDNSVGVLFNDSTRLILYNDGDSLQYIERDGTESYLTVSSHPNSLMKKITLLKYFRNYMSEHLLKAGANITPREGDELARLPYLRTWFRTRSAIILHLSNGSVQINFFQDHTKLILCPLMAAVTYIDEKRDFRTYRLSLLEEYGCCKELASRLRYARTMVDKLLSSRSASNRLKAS
G9a block: blocks human histone lysine methyltransferase G9a | Potency, µM (doses to about 102 µM), inactives show top-dose activity, negative = inhibition, usual class: inhibitors | 350,000 compounds, 8.8% hits | AID 504332 | G9a H3K9 monomethylation, AlphaScreen, 2 h; note: % is set by controls: 0 for no effect and ±100 for the full control effect; nearly all actives have a fitted effect of over 75% in size
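AlphaScreen read-out: biotin-H3K9 peptide (500 nM) methylation by 20 nM enzyme with 20 uM SAM, 2 h at room temperature after 15 min compound preincubation; anti-monomethyl H3K9 antibody plus donor/acceptor beads, 10 min dark.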
HP1b binding inh: blocks HP1-beta chromodomain binding to methylated histone tails. P83916. AlphaScreen HP1-beta / biotin-H3K9me3 peptide binding. Potency, µM (doses to about 114 µM), for the others: top-dose activity change, negative = inhibition, usual class: inhibitors. 390,000 compounds, 0.56% hits; note: nearly all actives have a fitted effect of over 70% in size
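HP1-beta protein (50 nM final) preincubated 30 min at room temperature with biotinylated H3(1-18)K9me3 peptide (50 nM) in PBS pH 7.4, 0.01% Tween-20, then compound added for 30 min. AlphaScreen streptavidin donor/nickel chelate acceptor beads (10 ug/mL final), 30 min dark, luminescence read.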
BAZ2B inh: inhibitors of human BAZ2B bromodomain | 360,000 compounds, 4.4% hits | Potency, µM (titrated, usually from 114 µM), without a hit: at the top dose activity change, negative = inhibition, usual class: inhibitors | AlphaScreen BAZ2B-H3K14Ac peptide displacement; note: % is set by controls: 0 for no effect and ±100 for the full control effect; nearly all actives have a fitted effect of over 60% in size
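AlphaScreen luminescence quantifies BAZ2B engagement of H3K14Ac peptide; the protein and biotinylated peptide are both at 50 nM final, buffer PBS pH 7.4 with 0.01% Tween-20, all steps at room temperature.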
Sfp inh: blocks B. subtilis Sfp PPTase activity; Biochemical Sfp PPTase activity, qHTS; Potency, µM, without a hit: largest response in the series, negative = inhibition, most hits filed as inhibitors; 310,000 compounds, 3.5% hits;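 note: the enzyme is Sfp with the accession as filed and its product quenches rhodamine fluorescence; 0% = enzyme reaction without inhibitor and -100% = no enzyme wells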
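Fluorescence-quenching assay: 15 nM Sfp-PPTase preincubated 15 min at room temperature with compound, then 5 uM rhodamine-CoA and 12.5 uM BHQ-2-labelled YbbR peptide added. Fluorescence (ex 525/em 598 nm) read at start and after 30 min; difference gives rate.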
JMJD2A Tudor inh: inhibitors of human JMJD2A Tudor domain; O75164; Potency, µM (highest dose often 114 µM), for the others: at the highest dose activity change, negative = inhibition, usual class: inhibitors; 390,000 compounds, 4.4% hits; AlphaScreen JMJD2A-Tudor / H3K4me3 peptide binding; note: % is set by controls: 0 for no effect and ±100 for the full control effect; nearly all actives have a fitted effect of over 50% in size
* = called active by the depositor; ? = inconclusive; nt = not tested or not shown; [ ] = remark or other dose. Calls come from the whole dose curve; as a rule, active = well fitted curve in the direction sought with a large enough effect; inconclusive = small, poorly fitted or top-dose-only effect, or another doubt; inactive = no such curve, though single readings can be large; an effect the other way counts as inactive or inconclusive. Potency is the fitted concentration of half-maximal effect.

SMILES	PLK1 PBD inh	G9a block	HP1b binding inh	BAZ2B inh	Sfp inh	JMJD2A Tudor inh
O=C(CCN1CCN(c2ccccc2)CC1)N/N=C/c1ccccc1O	-1%	30%	10%	nt	12%	-19%
O=S(=O)(NCCN1CCOCC1)c1cccs1	2%	40µM*	35%	-1%	16%	-10%
CC(C)CCC(C(=O)O)C(C)CC(=O)Nc1ccn(-c2ccccc2)n1 (stereo not given)	-1%	nt	46%	-4%	8%	1%
O=C(/C=C/c1ccc(I)cc1)c1ccc(B(O)O)cc1	nt	nt	nt	nt	17%	nt
COc1cc(CNCCSc2nnnn2C)cc(Br)c1OCc1ccc(F)cc1	-8%	-39%[2.33 µM]	19%	-32%	14µM*	-27%
COc1ccc(Oc2ncc3nc(-c4cccc(C#N)c4)c(=O)n(C)c3n2)cc1	nt	5%[0.501 µM]	nt	nt	14%	nt
COc1cc(CNCc2ccccn2)ccc1OCc1ccccc1Cl	0%	?	-2%	?	1%	45µM*
COc1ccc(CC(=O)NCc2nnc(SCC(=O)c3ccc(OC)cc3)n2C)cc1	5%	-26%	44%	-3%	16%	-11%
Cc1nc(CCNC(=O)CC2C(=O)NCCN2Cc2ccc(F)cc2)sc1C (stereo not given)	-16%	56µM*	25%	-2%	32µM*	-16%
CC(C)C[C@@H]1NC(=O)[C@H](C(C)C)NC(=O)c2cc([N+](=O)[O-])cc(I)c2OCC[C@@H](C(N)=O)NC1=O	-12%	45µM*	38%	-35%	6%	-25%
O=C(NC1CCCC1)C(c1cccs1)N(CC1CCCO1)C(=O)Cc1cccs1 (stereo not given)	-8%	45µM*	43%	7%	-8%	-3%
COc1ccc(-c2cc(C(F)(F)F)nc(SCC(=O)NCCc3ccc(OC)c(OC)c3)n2)cc1	nt	-16%[59 µM]	28%	-16%	nt	-8%
O=C(CN1CCN(c2ccccc2F)CC1)N1CCc2ccccc21	-15%	10%	0%	-14%	9%	-9%
S=c1[nH]nc(CCc2ccccc2)n1-c1ccccc1	2%	1.4µM*	6%	2%	0%	11µM*
O=[N+]([O-])c1ccc(NC2CCCC2)cc1	-11%	-6%[59 µM]	-1%	-29%	4%	-36%
O=C(CSc1nc(-c2ccco2)nc2cc(=O)[nH]n12)Nc1ccccc1Cl	nt	-4%[59 µM]	23%	-16%	nt	-3%
CCOC(=O)N1CCN(S(=O)(=O)c2ccc(C(=O)NNc3nc4cc(C)cc(C)c4s3)cc2)CC1	-5%	50µM*	-12%	?	-1%	?
CCN(CC(=O)Nc1ccc(OC)cc1)C(=O)c1ccc([N+](=O)[O-])cc1	6.7µM*	1%	12%	5%	-22%	10µM*
CC(=O)N1CC(C)Sc2ccc(S(=O)(=O)NC(C)c3ccccc3)cc21 (stereo not given)	-11%	nt	21%	-37%	16%	-18%
CCOC(=O)c1sc(N)c(C(=O)Nc2ccccc2OC)c1C	4.7µM*	2.8µM*	5.6µM*	?	14µM*	56µM*
CC(=O)OC[C@@H]1O[C@H](C/C=N\O[C@@H](C)c2cn([C@H]3COC[C@H]3O)nn2)C=C[C@@H]1OC(C)=O	nt	nt	nt	nt	11%	nt
CCOC(=O)c1c(-c2ccc(C)cc2)csc1NC(=O)C1CC=CCC1C(=O)O (stereo not given)	27µM*	?	-18%	3%[57.1 µM]	-15%	-33%
C=CC[n+]1c(-c2ccc(Cl)cc2Cl)csc1Nc1c(C)n(C)n(-c2ccccc2)c1=O	-13%	?	?	40µM*	-27%	?
Cc1ccc(CNC(=O)c2ccc3c(c2)CCN3S(=O)(=O)c2ccccc2)cc1	nt	5.6µM*	13%	-2%	nt	-18%
CC(C)(C)NC(=O)C(C1CC1)n1c(=O)c(-c2ccccc2)nc2ccccc21 (stereo not given)	-13%	nt	nt	nt	nt	nt
SMILES	PLK1 PBD inh	G9a block	HP1b binding inh	BAZ2B inh	Sfp inh	JMJD2A Tudor inh
COc1ccccc1CNC(=O)C1=CCN(S(=O)(=O)c2ccc(C)cc2)CC1	-15%	50µM*	19%	-13%	5%	-16%
CCCCn1c(N)c(N(CC(C)C)C(=O)CSCC(=O)Nc2ccc(OC)cc2)c(=O)[nH]c1=O	-4%	-45%	4%	12%	nt	-20%
O=C1CN(c2nc(-c3cccs3)nc3sc4c(c23)CCCC4)CCN1	27µM*	8%[12.7 µM]	36%	-30%	?	-19%
CC1(C(=O)O)CCC(C(=O)Nc2ccc(F)cc2)C1(C)C (stereo not given)	-3%	9%[59 µM]	31%	6%	19%	-8%
CCCCCCCCN1C(=O)[C@H](CC(=O)NCCc2ccccc2OC)C[C@@]2(C(=O)OC)CCCCC=C12	1%	nt	nt	nt	nt	nt
COc1ccc(C(=O)C[n+]2cccc(C(N)=O)c2)cc1	-11%	?	26%	3%	22%	-6%
COc1cc2c(cc1OC)C(COc1ccccc1OC)N(C(=O)C(C)(C)C)CC2 (stereo not given)	30µM*	?	17%	-1%	14%	-27%
CCCn1c(N)c(N(CCOC)C(=O)CSCC(=O)Nc2cccc(C)c2)c(=O)[nH]c1=O	-6%	50µM*	29%	2%	nt	-3%
Cc1ccc(C(=O)NNC(=O)CSc2nc(N)cc(N)n2)cc1	27µM*	-7%[59 µM]	?	3%	32µM*	-17%[57.1 µM]
CCOc1ccc(N2C(=O)c3cccnc3C2Nc2ccc(C)c(C)c2)cc1 (stereo not given)	-1%	89µM*	3%	-31%	11%	-20%
CCCCCCCCCCOC(=O)Cn1c(COc2ccc(Cl)cc2)[n+](C)c2ccccc21	-22%	?	25%	-21%	25µM*	-24%
O=C(Oc1oc(-c2ccco2)nc1C=Nc1ccccc1)c1ccoc1	4.7µM*	7.1µM*	29%	-19%	20µM*	-24%
